{"source": "PubChem BioAssay AID463173", "about": "(ICCB-Longwood Screening Facility, Harvard Medical School, 2010)", "note": "Hit rate of the full screen: of about 52,000 compounds, about 1,700 (3.3%) were called active. The list comes from a sample in which actives are over-represented; it also holds similar structures and randomly drawn compounds. A number with no mark means an inactive call. Cut-off read from the data, not from the text of the source: active = survival mostly below about 52% (no sharp cut-off); inactive = mostly above about 56%."}
{"tested_on": "Wild type", "experiment": "S. aureus survival, RN4220 and DeltatarO strains – OD600, teichoic acid synthesis inhibitors, primary screen (AID 463173)", "settings": "S. aureus RN4220 wild type/DeltatarO growth, OD600, 18 h, hits give low values, screened at 18.75 µg/mL (by protocol)"}
{"smiles": "NC(=O)C1CCCN1S(=O)(=O)c1ccc(F)cc1", "note": "(stereo unspecified)", "survival": "110%"}
{"smiles": "Cc1cccc(CNS(=O)(=O)c2ccc3[nH]c(=O)ccc3c2)c1", "survival": "124%"}
{"smiles": "COc1ccc(Nc2ncnc3scc(-c4ccc(F)cc4)c23)cc1", "survival": "79%"}
{"smiles": "COc1cccc(OC)c1Cn1nnc2c(=O)[nH]c(C3CCN(C(=O)c4ccccc4)CC3)nc21", "survival": "76%"}
{"smiles": "CCc1ccc(OCC(=O)Nc2ccc3c(c2)c2ccccc2n3CC)cc1", "survival": "69%"}
{"smiles": "CCCN1C(=O)c2ccccc2CC1(C)C(=O)NC1CCCCC1", "note": "(stereo unspecified)", "survival": "85%"}
{"smiles": "Cc1ccc(Cn2cc(S(=O)(=O)c3cccc(C)c3)c(=O)c3cc(F)c(N4CCOCC4)cc32)cc1", "survival": "82%"}
{"smiles": "COc1ccccc1CCNC(=O)C1CCN(c2nc3ccccc3nc2C(F)(F)F)CC1", "survival": "121%"}
{"smiles": "CC(C)n1c(N2CCN(Cc3ccc(Cl)cc3)CC2)nc2ccccc21", "survival": "128%"}
{"smiles": "COc1ccc(OC)c(C2NC(=O)NC(C)=C2C(=O)Nc2ccc(F)cc2)c1", "note": "(stereo unspecified)", "survival": "81%"}
{"smiles": "Cc1ccccc1C(=O)Nc1nc2c(s1)CC(C(C)(C)C)CC2", "note": "(stereo unspecified)", "survival": "124%"}
{"smiles": "COc1ccc(CC(C)NS(=O)(=O)c2ccc3c(c2)CCN3S(C)(=O)=O)cc1OC", "note": "(stereo unspecified)", "survival": "134%"}
{"smiles": "COc1ccc(NC(=O)c2ccc(CNS(=O)(=O)c3ccc4c(c3)C(C)(C)C(=O)N4C)cc2)cc1", "survival": "114%"}
{"smiles": "Cc1ccccc1C(=O)Nc1sc2c(c1C(=O)NCc1ccco1)CCC(C(C)(C)C)C2", "note": "(stereo unspecified)", "survival": "88%"}
{"smiles": "Cc1ccc(-c2cnc(NC(=O)CCC(=O)N3CCCCC3)n2C)cc1", "survival": "110%"}
{"smiles": "Cc1cccc(CNC(=O)c2cnc3c(-c4cccc(C)c4)c(C)nn3c2C)c1", "survival": "-1% (active)"}
{"smiles": "CCOc1ccccc1CNC(=O)CN1C(=O)c2cccnc2Oc2ccc(C)cc21", "survival": "136%"}
{"smiles": "Cn1cnc2c(=O)oc3ccc(S(=O)(=O)N4CCN(c5ccccc5)CC4)cc3c21", "survival": "87%"}
{"smiles": "Clc1ccc(CCNC(c2nnc(-c3ccccc3)o2)c2ccccc2Cl)cc1", "note": "(stereo unspecified)", "survival": "3% (active)"}
{"smiles": "CCc1cccc(NC(=O)C2CCN(S(=O)(=O)c3cccc(-c4noc(C)n4)c3)CC2)c1", "survival": "80%"}
{"smiles": "CNS(=O)(=O)c1cn(CC(=O)N2CCN(c3ccc(Cl)cc3)CC2)cc1S(=O)(=O)NC", "survival": "124%"}
{"smiles": "O=C(Nc1ccc(C(=O)N2CCN(c3ccc(F)cc3)CC2)cc1)c1nsc2ccccc12", "survival": "55%"}
{"smiles": "COC(=O)c1ccccc1NC(=O)c1cnc2c(-c3cccc(C)c3)c(C)nn2c1C", "survival": "133%"}
{"smiles": "Cc1cccn2c(Nc3ccccc3)c(-c3cccs3)nc12", "survival": "85%"}
{"smiles": "CCc1ccc(-c2cc(C)no2)cc1S(=O)(=O)Nc1ccc(Cl)cn1", "survival": "-1% (active)"}
{"smiles": "O=c1c2ccccc2n(Cc2cccc(Cl)c2)c(=O)n1Cc1ccccc1", "survival": "96%"}
{"smiles": "Cc1cccc(CNC(=O)Cn2ccc3cc(S(=O)(=O)N4CCCCCC4)ccc32)c1", "survival": "-6% (active)"}
{"smiles": "COc1cc(OC)cc(-c2nc(-c3ccc4c(c3)[nH]c(=O)n4C)no2)c1", "survival": "73%"}
{"smiles": "Cc1cc(-n2c(C)nc3ccccc3c2=O)ccc1NC(=O)c1ccc(C)c([N+](=O)[O-])c1", "survival": "10% (active)"}
{"smiles": "COc1cccc(NC(=O)Cn2cc(C(=O)C3CCCCC3)c3ccccc32)c1", "survival": "73%"}
{"smiles": "CCOc1ccc(Nc2c(S(=O)(=O)c3ccc(Cl)cc3)cnc3ccc(OCC)cc23)cc1", "survival": "79%"}
{"smiles": "Cc1ccc2nc(CSc3nnc(NC(=O)COc4ccccc4F)s3)cc(=O)n2c1", "survival": "81%"}
{"smiles": "Cc1cc(OCC(=O)Nc2ccc(C(=O)OC3CCCCC3)cc2)cc(C)c1Cl", "survival": "52%"}
{"smiles": "CCCCN1CC(c2nc3ccccc3n2CCCCOc2cccc(C)c2C)CC1=O", "note": "(stereo unspecified)", "survival": "-13% (active)"}
{"smiles": "COc1cccc(CC(=O)Nc2ccc(-c3nc4ccccc4s3)cc2Cl)c1", "survival": "73%"}
{"smiles": "COC(=O)c1ccc(NS(=O)(=O)c2ccc3[nH]c4c(c3c2)CCCCC4)cc1", "survival": "119%"}
{"smiles": "O=C(CCC(=O)N1CC2CCCN2c2ccccc21)NCc1cccc(Cl)c1", "note": "(stereo unspecified)", "survival": "10% (active)"}
{"smiles": "CCc1ccc(NC(=O)c2ccc(F)c(S(=O)(=O)N(C)C3CCCCC3)c2)cc1", "survival": "71%"}
{"smiles": "CC(C)CCNc1ncnc2c1nnn2Cc1ccccc1", "survival": "111%"}
{"smiles": "Cc1cccn2c(Nc3ccccc3)c(-c3ccc(N4CCOCC4)cc3)nc12", "survival": "125%"}
{"smiles": "Cc1ccc(-n2nc(C)c3nc(CCC(=O)Nc4ccc(F)cc4)c(=O)n(C)c32)cc1", "survival": "80%"}
{"smiles": "CCOc1ccc(-c2nn(-c3ccc(F)cc3)c3c2cnc2ccc(F)cc23)cc1", "survival": "86%"}
{"smiles": "CCN(CC)/C(=N/OCc1ccc(Cl)cc1Cl)c1nonc1N", "survival": "100%"}
{"smiles": "Cc1oc2ncnc(N3CCCCC3)c2c1C(=O)NCC1CCN(Cc2ccc(F)cc2)CC1", "survival": "90%"}
{"smiles": "CC(NC(=O)c1cc(-c2ccc(Cl)cc2)on1)c1ccccc1", "note": "(stereo unspecified)", "survival": "140%"}
{"smiles": "CCc1ccccc1NC(=O)Cn1nnc(C(=O)Nc2ccc(OC)c(OC)c2)c1N", "survival": "76%"}
{"smiles": "COc1cc(OC)c(NC(=O)c2cn(C3CCCC3)c(=O)c3c2c2ccccc2n3C)cc1Cl", "survival": "80%"}
{"smiles": "Cc1cc(C)c2c(c1)NC(=O)C2(O)c1c[nH]c2ccccc12", "note": "(stereo unspecified)", "survival": "97%"}
{"smiles": "Cc1cc2c(cc(C(=O)OC(C(=O)NCC3CCCO3)C(C)C)n2C)o1", "note": "(stereo unspecified)", "survival": "120%"}
{"smiles": "Cc1ccc(C(=O)Nc2c(C)nc3ccccn3c2=O)cc1", "survival": "88%"}
{"smiles": "CCOC(=O)c1c(Nc2ccc(C)c(C)c2)nnc(-c2ccccc2)c1-c1ccccc1", "survival": "0% (active)"}
{"smiles": "N#Cc1ccc2ccn(CC(N)=O)c2c1", "survival": "95%"}
{"smiles": "CC(C)N(C(=O)Cn1cc(SCC(=O)Nc2ccccc2F)c2ccccc21)C(C)C", "survival": "86%"}
{"smiles": "CCOc1ccccc1NC(=O)CSc1nc2ccccc2nc1N1CCOCC1", "survival": "-11% (active)"}
{"smiles": "Cc1ccc2nc(-c3ccc(C)s3)c(Nc3ccc4c(c3)OCCO4)n2c1", "survival": "83%"}
{"smiles": "CC(C)c1ccc(-c2nnn(CC(N)=O)n2)cc1", "survival": "115%"}
{"smiles": "Cc1cccc(N2CCN(c3nc4ccccc4c4nnc(C)n34)CC2)c1C", "survival": "98%"}
{"smiles": "CC(C)=CCc1c(O)cc(O)c2c1OC(c1ccccc1)CC2=O", "note": "(stereo unspecified)", "survival": "1% (active)"}
{"smiles": "Cc1ccc2oc(C(=O)Nc3nc(-c4ccc(F)cc4)ns3)c(C)c2c1", "survival": "87%"}
{"smiles": "CCc1ccccc1N1CC(c2nc3ccccc3n2CCC2CCCCC2)CC1=O", "note": "(stereo unspecified)", "survival": "25% (active)"}
{"smiles": "COc1cc(OC)c(N(C)C(=O)CSc2c3c(nc4ccc(Cl)cc24)CCCC3)cc1Cl", "survival": "2% (active)"}
